Compounds with a hit are over-represented: about 7.8% of the library has one in this group of screens.
Marburg entry inh = inhibitors of Marburg virus binding or cell entry; actives 1.8% (n = 300,000); Marburg virus pseudotyped entry inhibition, cell reporter; Potency, µM (highest dose often 37.8 µM), inactives show at the top dose activity change, negative = inhibition, hits mostly inhibitors; calls by dose curve; tested in HEK293 cells; further: potency means the concentration at half of the fitted maximal effect
Vaccinia mCherry = inhibitors of vaccinia virus infection (mCherry reporter signal); Vaccinia virus mCherry reporter infection, fluorescence; Potency, µM (doses to about 36.5 µM), inactives show at the highest dose activity change, negative = inhibition, usual class: inhibitors; actives 0.63% (n = 310,000); calls by dose curve; tested in A549 cells; further: potency means the concentration at half of the fitted maximal effect; nearly all actives have a fitted effect of over 35% in size
HCV inhibitor = inhibitors of hepatitis C virus infection; Potency, µM (titrated, usually from 41.8 µM), without a hit: at the top dose activity change, negative = inhibition, hits mostly inhibitors; Huh7.5.1 HCVcc-Cre infection, luciferase reporter, 44 h; actives 3.4% (n = 340,000); active means well fitted inhibition curve with a large enough effect; inconclusive means small, poorly fitted or top-dose-only effect, or another doubt; inactive means no such curve, though single readings can be large or run the other way; further: potency means the concentration at half of the fitted maximal effect
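Seed cells (1,000/well) for 4 h; treat with compound and infect with HCVcc-Cre, moi about 0.5. Incubate 44 h, then detect luciferase activity.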
Vaccinia Venus = vaccinia inhibition (Venus reporter); AID 720580; Potency, µM (titrated, usually from 36.5 µM), for the others: top-dose activity change, negative = inhibition, hits mostly inhibitors; actives 0.46% (n = 330,000); Vaccinia virus Venus reporter expression, fluorescence; calls by dose curve; tested in A549 cells; further: potency means the concentration at half of the fitted maximal effect; nearly all actives have a fitted effect of over 30% in size
HCMV inh = blocks human cytomegalovirus replication. activity change, negative = inhibition, % at 57.5 µM. actives 4.5% (n = 410,000). HFF cells, HCMV-luciferase reporter, 72 h; stronger effect = lower value; in the data active means activity change below about -60%; inconclusive means no clear call, values can overlap the other calls; inactive means above about -39%
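Two compound doses tested in HFFs infected with HCMV-luciferase, MOI 1 PFU/cell, 72 h at 37C. Lysate luminescence read with OneGlo; data normalized against buffer-only and 10uM Salinomycin inhibitor controls.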
LASV entry inh = inhibitors of Lassa virus binding or cell entry. Lassa virus pseudotype entry inhibition, cell reporter. Potency, µM (titrated, usually from 37.9 µM), without a hit: top-dose activity change, negative = inhibition, most hits filed as inhibitors. actives 1.2% (n = 300,000); calls by dose curve; tested in HEK293 cells; further: potency means the concentration at half of the fitted maximal effect; nearly all actives have a fitted effect of over 50% in size
* marks the source's active call; other numbers are inactive results; i = inactive; ? = inconclusive; . = no result shown; [ ] = dose if it differs, or a comment. On the % scale 0 is the no-effect control and ±100 the full control effect.

SMILES | Marburg entry inh | Vaccinia mCherry | HCV inhibitor | Vaccinia Venus | HCMV inh | LASV entry inh
COc1cccc(C2c3c(-c4ccccc4O)n[nH]c3C(=O)N2CCc2ccc(OC)c(OC)c2)c1 (stereo not given) | 7.08µM* | -16.3% | . | -13.3% | -25.7 | ?
CCOC(=O)N1CCN(Cc2ccc3c(c2)CN(C(=O)c2cc(-c4ccccc4)no2)CCO3)CC1 | . | -26.4% | . | -29.0% | . | .
CCOc1ccccc1NC(=O)c1ccc(OCC(=O)N2CCOCC2)c(OC)c1 | . | . | 10.2% | . | ? | .
S=C(NCCc1ccccc1)N1CCC2CC1c1cc(-c3ccc4c(c3)OCO4)ccc12 (stereo not given) | . | 0.0% | . | -20.1% | -74.5* | .
Cc1nn(-c2nc3ccccc3s2)c(C)c1Oc1ccccc1O | 4.61µM* | ? | 10µM* | -11.7% | . | ?
Cc1ccc(/C=N/NC(=O)Cc2ccc(Cl)cc2)c(O)c1 | ? | 22.4µM* | ? | ? | -29.7 | ?
Cc1ccc(-c2cc(C(=O)N/N=C\c3cnn(C)c3C)c3ccccc3n2)cc1C | -24.0% | i | -19.6% | -17.8% | -30.9 | 11.2µM*
Cc1ccc(/C=N/N(Cc2ccccc2)c2ccccc2)o1 | . | . | ? | . | -16.7 | .
CC1(C)CC(N=c2cc(-c3ccccc3)oc3ccc(Cl)cc23)CC(C)(C)N1 | ? | ? | -26.8% | ? | -98.9* | ?
COc1ccccc1C(=O)Nc1ccc(S(=O)(=O)N2CCCC2)cc1 | 2.2% | . | -3.6% | . | -8.7 | -2.5%
CCN(CC)C(=O)CSc1ncnc2sc(-c3ccccc3)cc12 | ? | . | 12.6µM* | . | -38.3 | -0.5%
Cc1ccc(N(C)C(=O)C2CCCN(c3ncnc4c3nc3n4CCCCC3)C2)cc1C (stereo not given) | . | i | . | -18.9% | -22.7 | ?
CCOc1ccc(CCNC(=O)c2ccc(CNS(=O)(=O)c3ccccc3)cc2)cc1OCC | ? | -13.4% | ? | -18.9% | -71.6* | -16.2%
Cc1ccc(CCNC(=O)c2cc3c(s2)-c2c(C)cccc2OC3)cc1 | 7.8%[46.1 µM] | -16.6% | . | -8.0% | -86.1* | .
CCC(C)Nc1c2c(nc3c(-c4ccccc4)c(C)nn13)CCC2 (stereo not given) | -16.1% | . | 2.24µM* | . | ? | -14.8%
Cc1ccc(-c2nc3ccccc3[nH]2)cc1NC(=O)COc1ccccc1[N+](=O)[O-] | -17.3%[46.1 µM] | -20.6%[7.34 µM] | . | -13.2%[7.34 µM] | -87.6* | ?
O=C(Nc1ccc(N2CCOCC2)cc1)c1cc2c(s1)CCCCC2 | ? | -23.1% | 11.2µM* | -20.0% | -24.8 | -22.4%[46.1 µM]
c1ccc(CNc2nc(NCc3ccccc3)c3sccc3n2)cc1 | . | -5.6% | . | -29.3% | -80.0* | .
COc1cc(C)c(C)cc1S(=O)(=O)N1CCN(Cc2ccccc2)CC1 | -17.2% | -15.6% | 4.8% | -16.3% | -62.2* | 1.3%
O=C(CN1CCN(c2ccccc2)CC1)Nc1ccccc1Cl | . | . | 0.7% | . | -33.3 | .
CCCCOc1ccccc1Cn1c(=O)sc2ccccc21 | ? | -4.9% | . | -5.7% | -2.5 | ?
COc1ccc(-c2noc(CCC(=O)NCCc3cccc(C)c3)n2)cc1 | -12.4% | . | 8.91µM* | . | 8.1 | ?
COc1ccc(-n2c(SCC(=O)Nc3ccc(C(N)=O)cc3)nc3ccccc3c2=O)cc1OC | -25.4%[46.1 µM] | i | -14.4% | -6.6% | 149.5 | 4.0%[46.1 µM]
CCOC(=O)N1CCc2c(sc3c2c(=O)n(Cc2ccccc2)c(=O)n3Cc2cccc(Cl)c2)C1 | 1.2%[46.1 µM] | -23.6% | . | -19.2% | 10.1 | -19.1%[46.1 µM]
CCCC(c1nnnn1CC1CCCO1)N1CCN(c2cc(Cl)ccc2C)CC1 (stereo not given) | ? | -28.6% | -19.6% | ? | -11.5 | ?
SMILES | Marburg entry inh | Vaccinia mCherry | HCV inhibitor | Vaccinia Venus | HCMV inh | LASV entry inh
CC(=O)Nc1ccc(NC(=O)c2sc(-c3ccccc3)nc2C)cc1 | ? | -12.5% | ? | -8.1% | -26.2 | ?
C#CCN1C(=O)CC[C@@H](S(=O)(=O)c2ccccc2)[C@@H]1c1ccccc1 | . | . | . | . | 0.9 | .
Cc1ccc(N(CC(=O)Nc2ccccc2C(=O)NCc2ccco2)S(=O)(=O)c2ccccc2)cc1C | ? | -2.3% | ? | -14.9% | 5.4 | ?
COc1ccc(OC)c(-c2csc(NC(=O)C3COc4ccccc4O3)n2)c1 (stereo not given) | 0.8% | -27.1% | ? | -19.1% | -7.5 | ?
COc1ccc(Br)cc1/C=N/Nc1cccc(C(=O)O)c1 | 19.0% | -23.7% | 17.6% | 0.5% | 79.2 | 19.5%
CCn1c(CSCc2ccccc2)n[nH]c1=S | 1.2%[46.1 µM] | -5.4% | 23.0% | -2.2% | -73.1* | -11.6%
Cc1ccc(C(=O)N/C(=C\c2ccc(Cl)cc2)C(=O)NC2CCCCC2)cc1 | . | ? | . | ? | -97.6* | -8.7%[46.1 µM]
O=C(Nc1ccc(Oc2ccccc2)cc1)c1ccc(F)c(S(=O)(=O)N2CCN(c3cccc(Cl)c3)CC2)c1 | . | ? | . | -34.5% | -70.3* | ?
CCC(CC)CC1CN2CCc3cc(OC)c(OC)cc3C2CC1(O)CC (stereo not given) | . | -6.1% | . | -9.9% | 0.0 | .
CCCCn1c(N)c(-c2nc3ccccc3s2)c2c([N+](=O)[O-])nn(CC)c(=O)c21 | ? | . | ? | . | -29.3 | ?
Cc1ccc(-c2nnc(Nc3ccc(Cl)c(Cl)c3)c3ccccc23)cc1S(=O)(=O)NCCO | . | ? | . | -28.2% | -90.5* | ?
COc1cc(/C=N/Nc2ccccc2)ccc1O | ? | -17.4% | -11.2% | -12.3% | -28.9 | -25.3%[46.1 µM]
Cc1ccc2oc(=O)c3cc(C(=O)N4CCN(c5ccccc5F)CC4)sc3c2c1 | -5.3%[46.1 µM] | 5.1% | . | -1.1% | -1.1 | -5.7%[46.1 µM]
N#Cc1ccc(/C=C\c2nccc3c2[nH]c2ccccc23)cc1 | ? | -5.9% | ? | -9.8% | -76.5* | 15.3%
CCCNC(=O)C1CCN(S(=O)(=O)c2ccc3c(c2)CCCN3C(C)=O)CC1 | . | 3.6% | . | 0.9% | 6.0 | 2.3%[46.1 µM]
COc1ccccc1N1CCN(c2nc(CNC(=O)c3ccccc3F)nc3ccccc23)CC1 | . | -15.4% | . | 6.5% | . | .
O=C(NC1=C(Nc2ccc(Cl)cc2)C(=O)c2ccccc2C1=O)c1ccccc1 | ? | 28.2µM* | ? | ? | -64.5* | ?
COc1cccc(OC)c1-c1cc(CCCc2cc(-c3c(OC)cccc3OC)nc3ccccc23)c2ccccc2n1 | . | 10µM* | . | ? | . | .
O=C1COc2ccc(-c3cc(-c4ccc(Cl)cc4)c4c(n3)-c3ccccc3OC4)cc2N1 | 11.2%[46.1 µM] | ? | . | ? | 9.2 | 27.0%[46.1 µM]
CN1C(=O)N(c2ccccc2)[C@@H](Nc2nncs2)C1(C)C | -0.1% | . | . | . | . | .
CC(=O)c1nn(-c2ccc(OC(F)(F)F)cc2)nc1Nc1ccc(C)cc1 | 5.1%[46.1 µM] | -5.3% | . | -6.6% | -24.4 | -10.0%[46.1 µM]
Cc1ccc(N2CC(NC(=O)c3ccc(S(=O)(=O)N(C)C)cc3)CC2=O)cc1C (stereo not given) | . | -3.6%[7.34 µM] | . | -6.0%[7.34 µM] | 35.3 | 5.9%[46.1 µM]
